SW480 rereplic: A quantitative high throughput screen for small molecules that induce DNA re-replication in SW480 colon adenocarcinoma cells; Potency, µM (series often up to 46.1 µM), for inactives: at the highest dose re-replication activation, most hits filed as activators; SW480 DNA re-replication, Hoechst DNA content imaging, 48 h; actives 1.8% (n = 340,000); further: potency means the concentration at half of the fitted maximal effect; % of control where 0% means no effect; nearly all actives have a fitted effect of over 55% in size
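Cells (250 per well) received 23 nL compound or DMSO by pin tool and were kept 48 hr at 37 C, 5% CO2. Nuclei were then stained with Hoechst for 40 min and scanned for DNA content.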
PINK1 modulator: A Quantitative High throughput Screen to Identify Chemical Modulators of PINK1 Expression; actives 0.2% (n = 410,000); AID 624263, 2012; PINK1 immunofluorescence, high-content cytometry, 24 h; Potency, µM (doses to about 76.6 µM), for the others: at the top dose activation (PINK1 increase), most hits filed as activators; active means well fitted activation curve with a large enough effect; inconclusive means small, poorly fitted or top-dose-only effect; cell line not stated here; further: potency means the concentration at half of the fitted maximal effect; % of control where 0% means no effect; nearly all actives have a fitted effect of over 65% in size
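Stable cell line, 250 cells/well, 12 h attachment; compounds pinned at 5 concentrations, 24 h; CCCP control. Fixed with nuclear dye, primary antibodies 12 h at 10 degrees C, secondary plus cell stain; laser-scanning cytometer read.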
IL-1B inflam inh: qHTS for Inhibitors of Inflammasome Signaling: IL-1-beta AlphaLISA Primary Screen | actives 4.7% (n = 360,000) | activity change, % at 57.5 µM | THP-1 LPS/ATP IL-1B secretion, AlphaLISA, 16 h; active compounds read low | AID 743279, 2014; in the data active means activity change below about -50%; inconclusive means mostly about -30% to -49%; further: on the % scale 0 is the no-effect control and ±100 the full control effect
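Secreted IL-1B measured by AlphaLISA bead assay after 16 h compound exposure of THP-1 cells; compounds (final up to 57.5 uM) added 1 h before LPS (250 ng/mL) and ATP (1.25 mM) stimulation; lower signal means less secretion.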
S2 tox: Viability Counterscreen for Primary qHTS for Inhibitors of ATXN expression; S2 cells (HEK-293 line with an ATXN2-luciferase reporter) viability, CellTiter-Fluor protease fluorescence, 24 h; AID 651635, 2014; Potency, µM (highest dose often 56.7 µM), usual class: cytotoxic; actives 0.49% (n = 400,000); further: potency means the concentration at half of the fitted maximal effect; nearly all actives have a fitted effect of over 40% in size
MCF10A rereplic: A quantitative high throughput screen for small molecules that induce DNA re-replication in MCF 10a normal breast cells; Potency, µM (top dose mostly 46.1 µM), inactives show top-dose activity, positive = re-replication, most hits filed as activators; MCF 10A DNA re-replication, Hoechst nuclear intensity, 48 h; actives 2.9% (n = 350,000); AID 624296, 2012; further: potency means the concentration at half of the fitted maximal effect; % of control where 0% means no effect; nearly all actives have a fitted effect of over 50% in size
ATXN2 expr inh: Primary qHTS for Inhibitors of ATXN expression | actives 0.72% (n = 360,000) | Potency, µM (titrated, usually from 57 µM), for the others: top-dose activity change, negative = inhibition, usual class: inhibitors | AID 1745845, 2022 | HEK-293 ATXN2-luciferase reporter, luminescence, 24 h; further: potency means the concentration at half of the fitted maximal effect; on the % scale 0 is the no-effect control and ±100 the full control effect; nearly all actives have a fitted effect of over 55% in size
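ATXN2-luciferase reporter cells (luciferase flanked by upstream and downstream ATXN2 gene portions) were treated 24 h at 37 °C with compounds at up to 57 uM. SteadyGlo luminescence gave expression; GF-AFC fluorescence gave viability.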
The depositor's hits bear a star; i = inactive; u = inconclusive; x = no result given; [ ] = dose if it differs, or a comment. Only some compounds are listed: those with a hit (about 7.1% of all), similar ones and a draw of the others. Unless noted, the call rests on the fitted dose curve; in most records, active means well fitted curve in the direction sought with a large enough effect; inconclusive means small, poorly fitted or top-dose-only effect, or another doubt; inactive means no such curve, though single readings can be large; an effect the other way counts as inactive or inconclusive.

SMILES | SW480 rereplic | PINK1 modulator | IL-1B inflam inh | S2 tox | MCF10A rereplic | ATXN2 expr inh
CCn1cc(C(=O)N2CCN(c3cccc(C)c3C)CC2)c2cc(OC)c(OC)cc2c1=O | x | 2.9% | x | u | x | u
Cc1cc(C)c2c(N)c(C(=O)Nc3ccc(F)cc3)sc2n1 | 16.6% | 7.0% | -8.2 | i | 20.6µM* | 0.5%
COc1cccc2cc(-c3nc(Nc4cccc(C)c4C)sc3C)c(=O)oc12 | x | 0.6% | x | i | x | -2.5%
C[C@H](NC(=O)OC(C)(C)C)c1nnc(SCc2ccc(Cl)cc2Cl)o1 | x | 3.2% | x | i | x | 0.0%
Cc1c(C(=O)NCCSCc2cccc(C(F)(F)F)c2)cnn1-c1ccc(Cl)cc1 | -150.2% | 0.5% | -57.0* | i | u | -25.8%
O=C(Nc1ccc(F)cc1)c1nc(S(=O)(=O)Cc2ccccc2)ncc1Cl | 3.8% | -1.0% | -95.0* | x | 6.1% | u
COc1ccc(S(=O)(=O)c2c(C(=O)c3ccc(C)c(C)c3)cnc3ccc(C)cc23)cc1 | x | 2.0% | x | u | x | u
CCOC(=O)c1[nH]c(C)c(C(=O)NCc2ccc(Cl)cc2)c1C | 4.5% | 2.6%[38.3 µM] | 35.2 | i | u | -5.9%
O=C(CN1c2ccccc2Sc2ccccc21)NNC(=O)Nc1ccc(Cl)cc1 | u | 3.9% | -80.1* | i | u | -31.4%
Cc1csc(NC(=O)c2ccc(Cn3nc(C)c(Br)c3C)o2)n1 | -1.9% | 5.5% | -73.2* | i | u | -20.0%
COc1ccccc1NC(=O)c1nc(SCc2ccccc2F)ncc1Cl | x | -0.2% | x | x | x | x
Cc1ccc(S(=O)(=O)[N-]c2nc3ccccc3nc2-n2cc[n+](Cc3ccccc3)c2)cc1 | u | -0.1% | u | x | u | 12.1%
COc1ccc2c(c1)-c1nc(-n3ncc(C(=O)NC(C)(C)CO)c3C3CC3)ncc1CC2 | x | -0.5% | x | i | x | x
COc1cccc(C(NC(C)=O)c2nc(-c3ccccc3)cs2)c1 (centres undefined) | x | 3.7% | -14.7 | i | x | 5.6%
Cc1ccc(-c2nnc(SCC(=O)c3ccc(Cl)cc3)n2-c2ccccc2)cc1 | x | -0.8% | x | x | x | x
O=C(Nc1ccc2ccccc2c1)c1nc(S(=O)(=O)Cc2ccccc2F)ncc1Cl | x | 2.5% | x | x | x | x
CCOc1cc(CNC2CCCC2)ccc1OCc1ccccc1Cl | 117.5% | -1.1% | -88.5* | u | u | x
CC1=CC(=O)C(Sc2ccc(C)cc2)=CC1=O | x | 8.8% | -77.6* | x | x | x
CCN(CC)CCNC(=O)CCc1c(C)nc2c(c(C)nn2-c2ccc(C)c(C)c2)c1C | 14.6µM* | -0.6% | -6.6 | u | 20.2% | -38.3%
CCC(C)NC(=O)CCc1c(C)nc2cc(-c3ccc(OC)cc3OC)nn2c1C (centres undefined) | x | 0.2% | x | i | x | 5.4%
COc1cc(C(=O)NC2(C(F)(F)F)C(=O)NC(C)=C2C#N)cc(OC)c1OC (centres undefined) | x | 1.0% | x | i | x | 3.8%
CCn1ccc2c(OCC(=O)Nc3ccc(OC)cc3OC)cccc2c1=O | x | 0.3% | x | i | x | -13.4%
Cc1ccc(NC(=O)c2cc(-c3ccccc3)nn2-c2ccccc2)cc1 | 27.9% | -0.8% | u | i | 20.6µM* | -19.7%
Cc1ccc(S(=O)(=O)CC(=O)Nc2ccc(S(=O)(=O)Nc3onc(C)c3C)cc2)cc1 | 10.3µM* | -4.5%[38.3 µM] | 27.2 | i | -1.5% | 9.2%
Cc1cc(C(F)(F)F)c2c(N)c(C(=O)Nc3cc(C)on3)sc2n1 | 32.7% | 22.4µM* | u | x | u | 9.9%
COc1cccc(/C=N/n2c(N)c(S(=O)(=O)c3cccs3)c3nc4ccccc4nc32)c1OC | 11.6µM* | -6.3%[38.3 µM] | 101.4 | i | 3.66µM* | u
